Source: PubChem BioAssay
In the library only some 19% were active in any assay of this set; here they are far more common.
DT40 TDP1 CPT: qHTS for Inhibitors of human tyrosyl-DNA phosphodiesterase 1 (TDP1): qHTS in cells in presence of CPT; chicken DT40 Tdp1-/-;hTDP1 cells + 20 nM CPT, ATP luminescence, 48 h; Potency, µM (highest dose often 46.2 µM), without a hit: at the highest dose activity change, negative = growth inhibition, actives largely listed as inhibitors; hit rate 12% among 420,000; note: potency is the fitted concentration of half-maximal effect; nearly all actives have a fitted effect of over 55% in size
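Chicken DT40 Tdp1-/- cells stably complemented with human TDP1 were seeded at 400 cells/well in medium containing 20 nM camptothecin, exposed to pin-transferred compounds, and grown at 37 °C for at least 48 hr. Viability was read as ATP luminescence.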
HT1080NT lethal: qHTS for induction of synthetic lethality in tumor cells producing 2HG: qHTS for the HT-1080-NT fibrosarcoma cell line; HT-1080-NT fibrosarcoma viability, CellTiter-Glo ATP luminescence, 48 h; hit rate 1.6% among 360,000; AID 686970, 2013; Potency, µM (top dose mostly 46.1 µM), inactives show at the top dose activity, negative = less viability, usual class: cytotoxic;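 note: NT is the 2HG producing partner of a matched IDH1 knockdown line; potency is the fitted concentration of half-maximal effect; 0% = DMSO-treated cells and -100% = media-only wells without cells; nearly all actives have a fitted effect of over 55% in size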
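750 cells/well, RPMI + 5% FBS; 2 h settle, compound pin-transfer, 48 h at 37 degrees C. CellTiter-Glo 10 min RT, luminescence. Normalized to DMSO and media-only wells.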
TDP1 cell noCPT: qHTS for Inhibitors of human tyrosyl-DNA phosphodiesterase 1 (TDP1): qHTS in cells in absence of CPT; DT40 Tdp1-/- hTDP1 cells, no CPT, ATP luminescence, 48 h; Potency, µM (titrated, usually from 46.2 µM), for the others: top-dose activity change, negative = growth inhibition, most hits filed as inhibitors; hit rate 15% among 420,000; AID 686978, 2013; note: potency is the fitted concentration of half-maximal effect; nearly all actives have a fitted effect of over 55% in size
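Growth of hTDP1-complemented DT40 Tdp1-knockout cells is measured by ATP luminescence after at least 48 hr compound exposure at 37 °C, with DMSO substituting for the 20 nM CPT used in the parallel screen.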
HT1080 IDH1KD tx: qHTS for induction of synthetic lethality in tumor cells producing 2HG: qHTS for the HT-1080-IDH1KD cell line; AID 686971, 2013; Potency, µM (doses to about 46.1 µM), without a hit: top-dose activity, negative = toxicity, most hits filed as cytotoxic; HT-1080 IDH1 knockdown viability, ATP luminescence, 48 h; hit rate 2% among 360,000;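 note: potency is the fitted concentration of half-maximal effect; 0% = DMSO wells and -100% = cell-free medium wells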
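Using the IDH1-knockdown HT-1080 line run in the same batch and compound series as the NT line, viability after 48 h at 37 °C was determined by CellTiter-Glo luminescence and expressed as % activity.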
IL1B secr inh: qHTS for Inhibitors of Inflammasome Signaling: IL-1-beta AlphaLISA Primary Screen | activity change, % at 57.5 µM | AID 743279, 2014 | THP-1 LPS/ATP IL-1B secretion, AlphaLISA, 16 h; stronger effect = lower value | hit rate 4.7% among 360,000; in the data active = activity change below about -50%; inconclusive = mostly about -30% to -49%
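THP-1 cells pretreated 1 hr with compounds (up to 57.5 uM final), then stimulated with LPS (250 ng/mL final) plus ATP (1.25 mM final); secreted IL-1B measured by AlphaLISA after 16 hr, decreased signal indicating inhibition.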
uPA generation: qHTS for Inhibitors of Cell Surface uPA Generation; cell surface uPA generation assay, qHTS; Potency, µM (series often up to 38.3 µM), for the others: at the highest dose activity change, negative = inhibition, usual class: inhibitors; hit rate 0.31% among 330,000; active = well fitted inhibition curve with a large enough effect; inconclusive = small, poorly fitted or top-dose-only effect; inactive = no such curve, though single readings can be large or run the other way; tested in mouse RAW 264.7 cells; note: potency is the fitted concentration of half-maximal effect; nearly all actives have a fitted effect of over 55% in size
Numbers without * were called inactive; ? = inconclusive; · = not tested or not shown; [ ] = dose if it differs, or a comment. Unless noted, calls come from the whole dose curve; as a rule, active = well fitted curve in the direction sought with a large enough effect; inconclusive = small, poorly fitted or top-dose-only effect, or another doubt; inactive = no such curve, though single readings can be large; an effect the other way counts as inactive or inconclusive. Unless noted, % is set by controls: 0 for no effect and ±100 for the full control effect.

SMILES	DT40 TDP1 CPT	HT1080NT lethal	TDP1 cell noCPT	HT1080 IDH1KD tx	IL1B secr inh	uPA generation
O=C(N/N=C/c1cccc(OC(=O)c2cccc(Br)c2)c1)c1ccncc1	?	-18.5%	-11.6%	?	1.6	-0.7%
C/C=C(\C)CN1CCC(n2nccc2NC(=O)CCCc2ccccc2)CC1	-0.1%	2.6%	1.0%	5.0%	25.3	5.3%
CCOC(=O)C1=C(C)NC(C)=C(C(=O)OCC)C1C(=O)OCC(=O)N1c2ccccc2CC1C (stereo not drawn)	?	-18.2%	18.4µM*	-3.2%	?	1.9%
O=C(Nc1ccc(N2CCN(C(=O)c3cccs3)CC2)cc1)c1ccc(F)cc1	-25.3%	0.4%	23.1µM*	2.8%	·	4.7%
CCc1nc(SCC(=O)Nc2ccc(N(C)C)cc2)n[nH]1	4.61µM*	-0.8%	4.61µM*	1.0%	-11.4	-8.6%
CS(=O)(=O)N1CCN(c2ccccc2NC(=O)c2ccc(-c3ccc(Cl)cc3Cl)o2)CC1	?	12.5%	?	0.0%	-19.1	8.8%
Cc1cc(C2=NNC(=NC3CC3)SC2)c(C)n1-c1ccccc1F	16.4µM*	?	20.6µM*	?	0.0	1.58µM*
O=C(Oc1ccc(F)cc1C(=O)/C=C/c1cccs1)c1cccc([N+](=O)[O-])c1	0.164µM*	-37.0%	0.366µM*	?	?	-9.3%
Cc1cc(NC(=O)CSc2nc(-c3ccccc3)nc3c2c(=O)n(C)c(=O)n3C)no1	5.1%	5.5%	1.3%	1.4%	-14.8	-4.6%
COc1ccc(S(=O)(=O)N2CCN(C(=O)c3ccco3)CC2)c(C)c1C	?	-18.6%	?	?	12.0	-11.2%
CCOC(=O)c1cccc(NC(=O)C2CCCN(S(=O)(=O)c3c(C)nn(C)c3C)C2)c1 (stereo not drawn)	20.6µM*	-5.6%	?	-4.8%	-7.6	1.9%
Cc1cc(S(=O)(=O)N2CCN(c3ccccc3F)CC2)ccc1-n1cnnn1	?	2.3%	?	-1.6%	-52.7*	-4.9%
C[C@@H](NC(=O)c1nc[nH]c1C(=O)N(C)Cc1ccccc1)c1ccccc1	?	7.6%	?	8.4%	2.6	7.5%
CCNc1nc(NCc2ccco2)c2ccccc2n1	11.2µM*	·	11.2µM*	·	·	·
O=C(CCC(=O)N1CCSc2ccccc21)NCCc1ccccc1	3.1%	-5.3%	-24.5%	-2.7%	-11.7	-1.3%
O=C(C1CCCN(S(=O)(=O)c2cccc3nsnc23)C1)N1CC=C(c2ccccc2)CC1 (stereo not drawn)	13µM*	-12.0%	10.3µM*	?	-54.8*	-8.5%
COc1ccccc1CNC(=O)C1CCC(CNS(=O)(=O)c2ccc3c(c2)CCCC(=O)N3)CC1 (stereo not drawn)	-20.7%	·	-28.5%	·	·	·
C#CCOCCOCCOCCNc1nc(N2CCN(C(=O)CCCCCCCCCCNC(=O)[C@H](CO)n3cc(CCCSC)nn3)CC2)nc(N2CCN(C(=O)CCCCCCCCCCNC(=O)[C@H](CO)n3cc(CCCSC)nn3)CC2)n1	8.2µM*	-0.3%	6.51µM*	-10.4%	?	-1.6%
CC(C)Cc1nc2cc(NS(=O)(=O)N(C)C)cc(C(=O)N3CCSCC3)c2n1C	-3.2%[9.04 µM]	·	2.2%	·	·	·
CCc1ccc(CN(Cc2ccco2)c2cnc(S(C)(=O)=O)nc2C(=O)Nc2c(C)cccc2C)cc1	16.4µM*	·	18.4µM*	·	·	·
CCOc1ccc(NC(=O)C(=O)NCC(c2cccnc2)N2CCc3ccccc32)cc1 (stereo not drawn)	4.11µM*	·	3.66µM*	·	·	·
COc1cccc(/C=N/NC(=O)C(=O)N2CCCCCC2)c1O	?	?	?	13µM*	143.7	-10.8%
COc1ccc(Cl)cc1NC(=O)C(C)N1CCN(C/C=C/c2ccccc2)CC1 (stereo not drawn)	?	?	20.6µM*	?	-58.9*	10.4%
COc1ccc2oc(C(=O)OCc3c(C)noc3C)c(C)c2c1	-17.8%	-6.6%	-22.7%	-4.6%	-107.0*	-1.7%
COc1ccccc1C(=O)COC(=O)c1ccccc1O	-14.2%	9.4%	-10.3%	12.0%	19.2	1.1%
SMILES	DT40 TDP1 CPT	HT1080NT lethal	TDP1 cell noCPT	HT1080 IDH1KD tx	IL1B secr inh	uPA generation
CCCCCCCCN1C(=O)[C@H](CC(=O)NCCCN2CCCC2=O)C[C@@]2(C(=O)OC)CC(C)(C)CC=C12	13µM*	?	13µM*	?	-24.7	·
CCn1c(C)c(C2N3CC4(C)CN2CC(CC)(C3)C4=O)c2ccccc21 (stereo not drawn)	-5.9%	·	?	·	·	·
COc1ccc(S(=O)(=O)N[C@@H](C)C(=O)OCC(=O)Nc2cc3oc4ccccc4c3cc2OC)cc1	?	3.7%	14.6µM*	2.1%	13.3	?
Cn1c(SCC(=O)Nc2cccc(F)c2)nc2c([nH]c3ccccc32)c1=O	-3.6%	1.0%	-22.6%	-2.7%	43.6	0.6%
CC1(C)C=C2C(=NN(c3ccccc3)C(N)=C2C#N)CO1	13µM*	-14.7%	?	-1.0%	1.9	-5.3%
Cc1cccc(C(=O)NCC(c2ccc3c(c2)OCO3)N2CCOCC2)c1 (stereo not drawn)	?	·	23.1µM*	·	·	·
CCOc1cc2c(cc1OCC)C(CC(=O)OC)N(C(=O)Nc1cc(OC)ccc1OC)CC2 (stereo not drawn)	20.6µM*	·	14.6µM*	·	·	·
CCCCNc1c(-c2cccnc2)nc2nc(C)cc(C)n12	?	18.4%	11.6µM*	10.9%	0.1	·
Cc1oc2ncn(CC(C)C)c(=O)c2c1C(=O)N(CCN(C)C)Cc1ccccc1	-22.5%	·	-8.6%	·	·	·
COc1ccc(CN(C(=S)Nc2ccccc2)C2CC(=O)N(c3ccc(Cl)cc3)C2=O)cc1 (stereo not drawn)	?	11.6µM*	-27.9%	?	-21.3	7.0%
C[C@H](CO)N1C[C@H](C)[C@@H](CN(C)C(=O)Nc2ccccc2)Oc2cc(Br)ccc2S1(=O)=O	-28.3%	-8.9%	?	-8.9%	0.1	·
O=C(NCCC1=CCCCC1)c1coc(=O)c(Br)c1	0.116µM*	7.31µM*	0.366µM*	18.4µM*	0.0	-11.0%
